Shown are actives, neighbours in structure and some others; about 21% of the full set was active somewhere.
Pf growth 96h = inhibits malaria parasite growth, 96 h; P. falciparum luciferase reporter growth, 96 h; Potency, µM (top dose mostly 28.7 µM), without a hit: at the top dose activity change, negative = inhibition, usual class: inhibitors; 320,000 tested, 6.9% active; also: potency is read from the fitted curve at half-maximal effect; % is scaled to controls: 0 for no effect and ±100 for the full control effect
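Erythrocytes infected with luciferase-expressing P. falciparum were dispensed at 2% hematocrit and 0.05% parasitemia (final), then incubated with compounds 96 hours at 37 C in 5% CO2. Luminescence after detection reagent addition reported growth.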
Pf growth 48h = P. falciparum growth inhibition at 48 hours (one generation) | P. falciparum luciferase growth in erythrocytes, 48 h | Potency, µM (titrated, usually from 28.7 µM), for inactives: top-dose activity change, negative = inhibition, hits mostly inhibitors | 310,000 tested, 5.9% active | AID 504832; also: potency is read from the fitted curve at half-maximal effect; % is scaled to controls: 0 for no effect and ±100 for the full control effect
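Luciferase-expressing parasites in RBCs, 2% Hct / 0.1% parasitemia final; RPMI 1640 + 0.5% Albumax; 37 C, 5% CO2, one generation; luminescence read-out, lower signal = inhibition.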
Shiga toxin inh = blocks Shiga toxin action in Vero cells. Vero cells, Shiga toxin protein synthesis inhibition reporter. inhibition, % at 38.7 µM. 290,000 tested, 9.2% active. AID 2315; in the data active = inhibition mostly above about 28%, no sharp cut-off; inactive = mostly below about 43%; also: 0% is about no effect
CHX counter-1 = counter-screen hit for Shiga toxin inhibitors, cycloheximide | 300,000 tested, 12% active | max response, % | cell reporter, cycloheximide protein synthesis inhibition counterscreen | AID 2314; in the data active = max response mostly above about 13%, no sharp cut-off; inactive = mostly below about 14%; also: read at 38.3 µM for the half of the compounds with a filed dose; 0% is about no effect
HCV inh = inhibitors of hepatitis C virus infection; Huh7.5.1 HCVcc-Cre infection, luciferase reporter, 44 h; Potency, µM (series often up to 41.8 µM), without a hit: top-dose activity change, negative = inhibition, actives largely listed as inhibitors; 340,000 tested, 3.4% active; AID 651820; also: potency is read from the fitted curve at half-maximal effect; % is scaled to controls: 0 for no effect and ±100 for the full control effect
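Seed cells (1,000/well) for 4 h; treat with compound and infect with HCVcc-Cre, moi about 0.5. Incubate 44 h, then detect luciferase activity.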
AMA1-RON2 inh = disrupts binding of P. falciparum AMA1 to RON2; AlphaScreen AMA1-biotinylated RON2 peptide binding; Potency, µM (highest dose often 58.2 µM), without a hit: top-dose activity change, negative = inhibition, actives largely listed as inhibitors; 360,000 tested, 0.2% active; AID 720542;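 also: potency is read from the fitted curve at half-maximal effect; 0% = vehicle wells and -100% = peptide control; nearly all actives have a fitted effect of over 45% in size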
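AMA1 (3D7) with his tag at 25 nM final met compounds first, then biotinylated RON2 peptide at 25 nM; detection used donor plus acceptor beads, 10 µg/mL apiece, read by AlphaScreen after 30 min at room temperature.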
CHX counter-2 = affects protein synthesis reporter in cycloheximide counter-screen; 510 tested, 3% active; Potency, µM (doses to about 38.3 µM), for inactives: at the highest dose activity (activation), actives largely listed as activators; Cycloheximide counterscreen, protein synthesis reporter, Shiga toxin assay; shares compounds with Shiga toxin inh; calls by dose curve; also: potency is read from the fitted curve at half-maximal effect; 0% is about no effect
* = called active by the depositor; ? = inconclusive; · = no result shown; + = active, no number; ! = not active in a repeat; [ ] = remark or other dose. Unless noted, calls follow the shape of the dose curve; as a rule, active = well fitted curve in the direction sought with a large enough effect; inconclusive = small, poorly fitted or top-dose-only effect, or another doubt; inactive = no such curve, though single readings can be large; an effect the other way counts as inactive or inconclusive.

SMILES | Pf growth 96h | Pf growth 48h | Shiga toxin inh | CHX counter-1 | HCV inh | AMA1-RON2 inh | CHX counter-2
O=C(Nc1ccccc1Cl)c1cc(C2CCCCN2C(=O)CCCc2ccccc2)on1 (stereo not drawn) | · | · | · | · | · | 3% | ·
COc1ccc(C2=NOC(C(=O)NC(C)C)C2)cc1 (stereo not drawn) | ? | 62% | 26* | 2 | · | -8% | 1%
O=C(Cn1cc2c(n1)CCCCC2)Nc1ccccc1Br | ? | ? | 73* | 11 | 9% | 1% | -1%
COc1ccc2cc(C(=O)NCc3ccccc3)[nH]c2c1 | 53% | 28% | 31* | 12 | -21% | 2% | ?
Cc1cccc(-n2c(SCC(=O)NCC3CCCO3)nc3ccccc3c2=O)c1C (stereo not drawn) | -44% | ? | · | · | 0% | 20% | ·
COc1cccc(C(C(=O)NC2CCCC2)N(C(=O)c2ccco2)C2CC2)c1OC (stereo not drawn) | 62% | -1% | 35* | -2 | 6% | -1% | 2%
O=C(CCNC(=O)c1ccccc1Cl)NCC1COc2ccccc2O1 (stereo not drawn) | 1% | ? | · | · | 15% | -3% | ·
CN1C(=O)CCS(=O)(=O)C1c1ccc(Cl)c(Cl)c1 (stereo not drawn) | · | · | · | · | · | 2% | ·
CC(C)(C)c1cc(CCC(=O)N2CCC2)cc(C(C)(C)C)c1O | 24% | 26% | 14* | 14 | -23% | 0% | 5%
CC(C)Oc1ccc(C(=O)NC(Cc2c[nH]c3ccccc23)C(=O)NN)cc1 (stereo not drawn) | 22% | 16% | 37* | 9 | 13% | 64% | 1%
Cn1c(CNC(=O)CCNC(=O)c2ccc(F)c(F)c2)cc(=O)n(C)c1=O | 46% | 42% | -8 | 7 | 21% | -2% | ·
CCNC(=O)N(C)C[C@H]1N[C@@](C)(C(=O)OC)[C@H]2C(=O)N(C)C(=O)[C@@H]12 | · | · | · | · | -6% | -5% | ·
Cc1ccccc1-c1nnc(SCC#N)o1 | 2% | 28% | 33* | 10 | 1% | 1% | 1%
O=C(NCCN1CCOCC1)C(=O)NCC1OCCN1S(=O)(=O)c1ccccc1 (stereo not drawn) | ? | 3% | 12* | 9 | 14% | 45% | -1%
O=C(c1ccco1)N1CCN(c2nc(C3CC3)nc3c2nnn3Cc2ccccc2Cl)CC1 | -6% | 6.6µM* | + | 6 | ? | -25% | 1%
O=C(Nc1ccccc1)N1CCN(c2ccc(C(F)(F)F)cn2)CC1 | -14% | · | -3 | -3 | ? | 4% | ·
NNC(=O)c1ccc(NS(=O)(=O)c2ccc(Br)cc2)cc1 | 30% | -17% | 28* | 2 | · | · | 4%
CC(=O)c1ccccc1Oc1ncnc(N)c1[N+](=O)[O-] | -21% | -1% | 29* | 2 | 17% | 3% | 0%
CC(C)CCc1noc(CN2CCN(CC(=O)NC(C)C)CC2)n1 | -2% | -2% | 6 | -2 | ? | 0% | ·
Cc1cc(C(=O)COC(=O)CNS(=O)(=O)c2ccc3ccccc3c2)c(C)n1-c1ccccc1 | 57% | 20% | + | 10 | 7% | -7% | 5%
COCCNC(=O)C1(C)CCCN(Cc2cc(C(F)(F)F)ccc2Cl)C1 (stereo not drawn) | · | · | · | · | · | 6% | ·
Cc1cc(C)c2nc3s/c(=C/c4ccccc4)c(=O)n3c2c1 | 9% | · | 2 | 15 | · | · | ·
CN1CCN(C(=O)Nc2ccc([N+](=O)[O-])cc2)CC1 | 19% | -3% | 4 | -1 | -10% | 0% | ·
COc1ccccc1CNC(=O)Cn1cc([N+](=O)[O-])ccc1=O | 28% | 28% | 50* | -3 | 2% | 5% | -2%
COc1cc(CN2CCN(CC#Cc3ccccc3)CC2CCO)cc(OC)c1 (stereo not drawn) | ? | -15% | 20* | 8 | 12% | 1% | -1%
SMILES | Pf growth 96h | Pf growth 48h | Shiga toxin inh | CHX counter-1 | HCV inh | AMA1-RON2 inh | CHX counter-2
COc1ccc(CNCC(=O)Nc2sccc2C#N)cc1 | 11% | 13% | 52* | 13 | -1% | 16% | 2%
OC(Cc1cccc(Br)c1)c1ncc(-c2cccc(C(F)(F)F)c2)[nH]1 (stereo not drawn) | · | · | · | · | · | -4% | ·
CCOC(=O)C1(CCCc2ccccc2)CCN(C(=O)CCn2cncn2)CC1 | 77% | 9% | 39* | 8 | -14% | 10% | 3%
CC1CCCN(C(=O)c2ccncc2)C1 (stereo not drawn) | · | 12% | 3 | -2 | 1% | -11% | ·
O=C(Cc1cccs1)Nc1cccc([N+](=O)[O-])c1 | ? | 11% | 19 | 23 | -5% | -3% | ·
NC(=O)Cc1ccc(C(=O)c2ccccc2F)s1 | 60% | 11% | 38* | 15 | 5% | -4% | 0%
Cc1cc(N2CCN(C(C(=O)NC3CCCC3)c3ccc(F)cc3)CC2)c2ccccc2n1 (stereo not drawn) | · | · | · | · | · | -9% | ·
O=C(NC(=S)NCc1ccccc1)C1CC1 | 8% | 30% | 1 | -2 | 10% | -3% | ·
N#Cc1ccc(N=c2ssnc2Cl)cc1 | 12µM*! | 43% | 28* | 2 | 26% | -11% | 0%
NC(=O)[C@@H]1CCCN1C(=O)c1ccc2nc(Cc3cccc(Cl)c3)oc2c1 | 10µM* | 2% | 24* | -2 | -2% | 5% | 0%
NC(=O)CC(NC(=O)c1ccccc1)c1ccc(NCc2ccc(F)cc2)c([N+](=O)[O-])c1 (stereo not drawn) | ? | ? | 8 | -1 | -22% | -1% | ·
CCC1C(=O)NCCN1C(=O)c1cc(COc2cc(C)ccc2C)on1 (stereo not drawn) | ? | ? | -1 | 12 | -8% | -5% | ·
CCn1c2ccccc2c2n[nH]c(=S)nc21 | -1% | 13%[0.00184 µM] | -2 | -4 | 2% | 117% | ·
O=C(NCc1ccc2c(c1)OCO2)c1ccc2c(c1)N(Cc1c(F)cccc1Cl)C(=O)c1ccccc1S2 | · | · | 3 | 1 | · | · | ·
Cc1cc2n(n1)SC(Nc1cc(Cl)ccc1Cl)N2 (stereo not drawn) | -21% | -21% | 35* | 17 | 7% | 59% | 1%
Cc1nc(C)c(C(=O)OCC(=O)Nc2ccc(C)c(C)c2)s1 | · | · | · | · | · | 2% | ·
COC(=O)Cn1cnc2c(nnn2-c2ccc(F)cc2)c1=O | 110% | 37% | -1 | -4 | 7% | 17% | ·
CON(C)S(=O)(=O)c1cccc(C(=O)NC2CCSc3ccccc32)c1 (stereo not drawn) | -28% | -27% | 77* | 4 | ? | -15% | -4%
CCc1nc2c(OCCn3cccc3)cccn2c1N(C)C(=O)C1CC1 | · | · | · | · | · | -10% | ·

Source: PubChem (National Center for Advancing Translational Sciences (NCATS))
